The values below come from the OligoGym collection.
Further: reference of the scale not given here.

The first assay has as its target IKBKAP. In words: pooled miR-30 sensor sort-seq; sequence = guide strand. Conditions: shRNA.
TTGCAGTAGAATTGGGACCTAG gave a sensor-assay potency score (higher = more potent) of -0.443.

In turn, TTCTTCTGTTGATCTTTGGTGG returned a sensor-assay potency score (higher = more potent) of -0.174.

The sequence TAGCATCGCAGACAAGGTCTAT yielded a sensor-assay potency score (higher = more potent) of -0.408. On to TATTTGTCTATAGTAAACCGCT, for which the sensor-assay potency score (higher = more potent) is -0.467. On the same count and under the same terms, then TCTTCGTGACATCTTCTTCTTT, with -0.422. On the same count and under the same terms, then TTGTCTATAGTAAACCGCTGAT, with -0.619; and TTGAATATCCCTGAACTCCAGG, with -0.562. The sequence TATAACTTCAGAGCTTCGTTAT showed a sensor-assay potency score (higher = more potent) of -0.855.

In turn, TTTGTCTATAGTAAACCGCTGA returned a sensor-assay potency score (higher = more potent) of -0.157.

As for TTCTGAACCAATGAGCACCGTC, the sensor-assay potency score (higher = more potent) is -0.483. Still for that read-out and setting: then TTCTATAATATCCAGTCTGTTA, with -1.24.

Another assay concerns the target IKBKB. Described as above. Conditions: shRNA.
TTGCTTGCTCCTCTAGGTCGTC showed a sensor-assay potency score (higher = more potent) of -0.796. The sequence TAAGTCCACAATGTCGGTCTGC came in with a sensor-assay potency score (higher = more potent) of -0.424. TTGCTCGCTGTACTTCTCCAGG: the sensor-assay potency score (higher = more potent) was -0.598. TAGTCTCCTGTACAGCTCCCTT had a sensor-assay potency score (higher = more potent) of -1.81. For TTTTGTGTATTAACCTCTGTTC, the sensor-assay potency score (higher = more potent) is -0.501.

The sequence TTTGAATTGGACACTGTCCAGT gave a sensor-assay potency score (higher = more potent) of -0.0592.

As to TTTCCTGATTGTGCCATCGGAT, the sensor-assay potency score (higher = more potent) is -0.945. The same measure, in the same setting: then TTGCTCCTCTAGGTCGTCCAGC, with -1.32.

TTCGCTAACAACAATGTCCACC registered a sensor-assay potency score (higher = more potent) of -0.709. On the same count and under the same terms, with TTGAAAACTTCACCGTTCCATT the figure was -0.697. The sequence TCTTCTTCCGTCTGTAACCAGC gave a sensor-assay potency score (higher = more potent) of -1.13. The same measure, in the same setting: then TAAGTTTAAGATGTCATCCAGG, with -0.453.

The target in a further assay is IKBKG. The description is as above. The following applies: shRNA.
TACGTCCTGATCTGCTGCCGGG yielded a sensor-assay potency score (higher = more potent) of -1.55.

As for TTCAGTTTGCTGTACTCCCTCT, the sensor-assay potency score (higher = more potent) is -0.286.

Sequence TCACAATCTTGTGCTGCTCGGC registered a sensor-assay potency score (higher = more potent) of -0.555.

In turn, TGTGGTTGTCGTATTCTTGGAA gave a sensor-assay potency score (higher = more potent) of 0.455. As to TTATCGATCACCTCCTGTTTGG, the sensor-assay potency score (higher = more potent) was -0.717. The sequence TTAGTGGCAGCCTCCAAGCGAC displayed a sensor-assay potency score (higher = more potent) of -1.14.

As for TTGCACATGAGGAACTCCTTCT, the sensor-assay potency score (higher = more potent) worked out at 0.171. Consider TCGTATTCTTGGAAGAGCTGGT, for which the sensor-assay potency score (higher = more potent) came to 0.277. TTTGCTGTACTCCCTCTGCAGC yielded a sensor-assay potency score (higher = more potent) of -0.913. For the sequence TTGGAAATGCAGAAGCTCCTCG, the sensor-assay potency score (higher = more potent) turned out to be 0.49. TTCCTCATGTCCTCGATCCTGG had a sensor-assay potency score (higher = more potent) of -0.0606. TTTGAGATCTTCCAGCTGCATT came in with a sensor-assay potency score (higher = more potent) of -1.36.

A further assay concerns the target IL10. The description is as above. Conditions: shRNA.
TTTCACAGGGAAGAAATCGATG: the sensor-assay potency score (higher = more potent) is -0.836.

TAACAACAAGTTGTCCAGCTGA had a sensor-assay potency score (higher = more potent) of 0.191.

Sequence TAGGCTTCTATGTAGTTGATGA yielded a sensor-assay potency score (higher = more potent) of -0.258. ATTAAAGGCATTCTTCACCTGC had a sensor-assay potency score (higher = more potent) of -0.126. As to TGAAAGAAAGTCTTCACTCTGC, the sensor-assay potency score (higher = more potent) came to 0.368.
